What was measured:
Experiment in all cases: relative growth (AUC of 72 h growth curve relative to DMSO control, dAUC) (ratio); higher = more growth (less inhibition), active = hit call of the paper
Conditions in all cases: 20 µM;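 active = growth AUC significantly below the DMSO wells by Dunnett test; inactive = the rest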
[1] = tested on: Prolinoborus 1 (Prolinoborus fasciculus)
Summary of the method: (§1)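 Isolates from Icelandic stream sediments and Silwood Park soil, along with whole sediment communities, were grown in Luria–Bertani medium to carrying capacity and diluted 1:100 into 96-well plates with each chemical at 20 µM (1% DMSO). A600 was measured hourly for 72 h, and values were averaged over three biological replicates. Relative growth (dAUC) is the spline-integrated growth-curve area over the mean of the DMSO controls.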

[2] = tested on: Pseudomonas 1 (Pseudomonas baetica)
Summary of the method: as §1

[3] = tested on: Pseudomonas 2 (Pseudomonas vancouverensis)
Summary of the method: as §1

[4] = tested on: Pseudomonas 3 (Pseudomonas mandelii)
Summary of the method: as §1

[5] = tested on: Pseudomonas 4 (Pseudomonas peli)
Summary of the method: as §1

[6] = tested on: Pseudomonas 5 (Pseudomonas baetica)
Summary of the method: as §1

[7] = tested on: Pseudomonas 6 (Pseudomonas sp.)
Summary of the method: as §1

[8] = tested on: Rhizobium 1 (Rhizobium herbae)
Summary of the method: as §1

[9] = tested on: Serratia 1 (Serratia sp. 2015-2462-01)
Summary of the method: as §1

[10] = tested on: Sphingomonas 2 (Sphingomonas sp.)
Summary of the method: as §1

Measured: relative growth

CCOc1ccc(C(C)(C)COCc2cccc(Oc3ccccc3)c2)cc1
inactive: [1] 0.909 | [2] 1.14 | [3] 0.998 | [4] 1.02 | [5] 0.914 | [6] 0.991 | [7] 1.02 | [8] 0.851 | [9] 0.956 | [10] 0.967

CCc1nn(C)c(C(=O)NCc2ccc(Oc3ccc(C)cc3)cc2)c1Cl
inactive: [1] 0.978 | [2] 1.08 | [3] 1.02 | [4] 1.01 | [5] 0.987 | [6] 1.01 | [7] 1.05 | [8] 0.941 | [9] 1.07 | [10] 1.04

CC(C)(C)c1ccc(CSc2cnn(C(C)(C)C)c(=O)c2Cl)cc1
inactive: [1] 0.998 | [2] 1 | [3] 1.01 | [4] 1.02 | [5] 1.02 | [6] 1.01 | [7] 1.13 | [8] 1.04 | [9] 1.06 | [10] 0.802

CCCN(CCOc1c(Cl)cc(Cl)cc1Cl)C(=O)n1ccnc1
inactive: [1] 0.93 | [2] 1.07 | [3] 0.984 | [4] 1.02 | [5] 0.964 | [6] 0.997 | [7] 1.03 | [8] 0.949 | [9] 0.985 | [10] 0.993

CC1(C)C(C=C(Cl)Cl)C1C(=O)OC(C#N)c1cccc(Oc2ccccc2)c1 (stereo not given)
inactive: [1] 0.983 | [2] 0.942 | [3] 1.06 | [4] 1.06 | [5] 1.04 | [6] 1.02 | [7] 1 | [8] 1.15 | [9] 1.01 | [10] 1.03

CC(Oc1ccc(Oc2ncc(C(F)(F)F)cc2Cl)cc1)C(=O)O (stereo not given)
inactive: [1] 0.983 | [2] 1.1 | [3] 1.04 | [4] 1.05 | [5] 1 | [6] 1.03 | [7] 1.17 | [8] 1.11 | [9] 0.972 | [10] 1.08

CC(C)OC(=O)Nc1cccc(Cl)c1
inactive: [1] 0.976 | [2] 0.905 | [3] 0.958 | [4] 1.04 | [5] 0.981 | [6] 0.991 | [7] 0.921 | [8] 0.876 | [9] 0.974 | [10] 0.926

Cc1cccc2sc3nncn3c12
inactive: [1] 1.01 | [2] 1.18 | [3] 0.997 | [4] 1.03 | [5] 0.947 | [6] 1.04 | [7] 1.1 | [8] 0.846 | [9] 0.947 | [10] 0.944

CC(C)N(C(=O)COc1nnc(C(F)(F)F)s1)c1ccc(F)cc1
inactive: [1] 0.963 | [2] 1.07 | [3] 1.03 | [4] 1.07 | [5] 0.983 | [6] 1.01 | [7] 1.1 | [8] 1.02 | [9] 0.984 | [10] 1.09

COc1cc(OC)nc(NC(=O)NS(=O)(=O)c2ncccc2C(=O)N(C)C)n1
inactive: [1] 0.999 | [2] 0.988 | [3] 1 | [4] 1.01 | [5] 0.993 | [6] 0.996 | [7] 0.943 | [8] 0.992 | [9] 1 | [10] 1

CC1(C)C(C=C(Cl)Cl)C1C(=O)OCc1cccc(Oc2ccccc2)c1 (stereo not given)
inactive: [1] 0.985 | [2] 1.13 | [3] 0.97 | [4] 1 | [5] 0.979 | [6] 1.05 | [7] 1.13 | [8] 0.958 | [9] 0.964 | [10] 1.02

CCN(CC)c1nc(C)cc(OP(=S)(OC)OC)n1
inactive: [1] 1.01 | [2] 1 | [3] 1 | [4] 1 | [5] 0.979 | [6] 0.988 | [7] 1.03 | [8] 1.05 | [9] 0.994 | [10] 0.839

O=C1c2ccccc2C(=O)N1SC(Cl)(Cl)Cl
inactive: [1] 1.04 | [2] 1.05 | [3] 0.992 | [4] 1.01 | [5] 1.01 | [6] 1.06 | [7] 1.16 | [8] 1.01 | [9] 0.947 | [10] 0.999

Cc1cc(C)c(C2=C(OC(=O)CC(C)(C)C)C3(CCCC3)OC2=O)c(C)c1
inactive: [1] 0.977 | [2] 1.1 | [3] 1.12 | [4] 1.09 | [5] 1 | [6] 1.03 | [7] 1.2 | [8] 0.937 | [9] 1.03 | [10] 1.01

O=[N+]([O-])/N=C1\NCCN1Cc1ccc(Cl)nc1
inactive: [1] 0.987 | [2] 0.857 | [3] 0.973 | [4] 1.04 | [5] 1.01 | [6] 0.978 | [7] 0.932 | [8] 0.991 | [9] 0.968 | [10] 0.979

C#CCN1C(=O)COc2cc(F)c(N3C(=O)C4=C(CCCC4)C3=O)cc21
inactive: [1] 0.972 | [2] 1.1 | [3] 1 | [4] 1.04 | [5] 0.985 | [6] 1.05 | [7] 1.05 | [8] 0.908 | [9] 0.938 | [10] 0.959

OC(Cn1cncn1)(c1ccc(F)cc1)c1ccccc1F (stereo not given)
inactive: [1] 0.985 | [2] 0.993 | [3] 0.999 | [4] 1.03 | [5] 1.02 | [6] 1 | [7] 0.961 | [8] 0.971 | [9] 0.991 | [10] 1.03

O=C(Nc1ccccc1-c1ccc(Cl)cc1)c1cccnc1Cl
inactive: [1] 0.978 | [2] 0.948 | [3] 0.972 | [4] 1 | [5] 0.986 | [6] 0.998 | [7] 0.959 | [8] 0.665 | [9] 0.971 | [10] 0.958

CC(C)CC(C)c1sccc1NC(=O)c1cn(C)nc1C(F)(F)F (stereo not given)
inactive: [1] 0.895 | [2] 1.11 | [3] 0.985 | [4] 1.05 | [5] 1 | [6] 1 | [7] 1.05 | [9] 0.974 | [10] 0.888
active: [8] 0.331

CO/C=C(/C(=O)OC)c1ccccc1COc1cccc(C(F)(F)F)n1
inactive: [1] 0.929 | [2] 1.02 | [3] 0.958 | [4] 0.991 | [5] 0.97 | [6] 1.05 | [7] 1.11 | [8] 0.96 | [9] 0.966 | [10] 1

Nc1c([N+](=O)[O-])ccc(Oc2ccccc2)c1Cl
inactive: [1] 0.962 | [2] 1.15 | [3] 0.982 | [4] 1.03 | [5] 0.949 | [6] 1.02 | [7] 1.15 | [8] 0.888 | [9] 0.946 | [10] 0.871

N#Cc1sc2c(=O)c3ccccc3c(=O)c=2sc1C#N
inactive: [1] 1.03 | [2] 0.913 | [3] 0.929 | [5] 1.07 | [6] 0.962 | [7] 0.885 | [8] 1 | [9] 0.862 | [10] 1.01
active: [4] 0.887

CCOCN(C(=O)CCl)c1c(C)cccc1CC
inactive: [2] 1.1 | [3] 0.978 | [4] 1.02 | [5] 0.966 | [6] 0.988 | [7] 1.03 | [8] 0.909 | [9] 0.95 | [10] 1.17
1.2: [1]

CCCC(Cn1cncn1)c1ccc(Cl)cc1Cl (stereo not given)
inactive: [1] 0.988 | [2] 1.01 | [3] 0.994 | [4] 1.02 | [5] 1.07 | [6] 1.01 | [7] 0.993 | [8] 1.04 | [9] 0.994 | [10] 1.03

CCc1cc(C)cc(CC)c1-c1c(OC(=O)C(C)(C)C)n2n(c1=O)CCOCC2
inactive: [1] 0.926 | [2] 1.1 | [3] 0.992 | [4] 1.01 | [5] 0.953 | [6] 0.951 | [7] 1.02 | [8] 0.907 | [9] 0.972 | [10] 1.06

COc1ncc(F)c2nc(S(=O)(=O)Nc3c(F)cccc3F)nn12
inactive: [1] 1.01 | [2] 1.05 | [3] 1.02 | [4] 1.01 | [5] 0.989 | [6] 0.958 | [7] 0.99 | [8] 0.982 | [9] 1.03 | [10] 1.04

N#C/N=C1\SCCN1Cc1ccc(Cl)nc1
inactive: [1] 1.03 | [2] 1.05 | [3] 1.01 | [4] 1.02 | [5] 1.03 | [6] 1 | [7] 1 | [8] 1.02 | [9] 0.986 | [10] 0.998
